For experiment [1], the target named is Bcl-2-like protein 1 (Homo sapiens) (UniProt Q07817). In words: Bcl-xL BH3-peptide displacement, hit confirmation – biochemical, fluorescence polarization, counter-screen for MCL1 inhibitor project (AID 2166;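 active = inhibition above a cutoff equal to the mean inhibition of all tested compounds plus 3 SD, cut at about 30% in these data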). Particulars: GST-Bcl-xL / FITC-Bim BH3 peptide FP binding; at 10.9 µM; hits give high values. A general note: Fluorescence polarisation rises when a labelled molecule tumbles more slowly, as on binding a larger partner.
Chain of Bcl-2-like protein 1 (Homo sapiens) (Q07817 whole entry, looked up): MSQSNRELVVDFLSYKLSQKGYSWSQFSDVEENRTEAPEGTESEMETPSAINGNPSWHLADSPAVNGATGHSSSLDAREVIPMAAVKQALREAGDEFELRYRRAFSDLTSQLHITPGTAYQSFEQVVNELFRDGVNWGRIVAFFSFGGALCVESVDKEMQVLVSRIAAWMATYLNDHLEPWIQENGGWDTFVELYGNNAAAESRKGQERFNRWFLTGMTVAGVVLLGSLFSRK

The target in experiment [2] is Induced myeloid leukemia cell differentiation protein Mcl-1 (Homo sapiens) (UniProt Q07820). Description: MCL1-BIM peptide interaction disruptors – biochemical, fluorescence polarization, triplicate, confirmation (AID 2168;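 active = inhibition above the average of all tested compounds plus 3 SD, cut at about 40% in these data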;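 note: 0% = DMSO wells and 100% = unlabeled Bim-BH3 control peptide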). The following applies: GST-MCL1 / FITC-Bim-BH3 fluorescence polarization; at 10.9 µM; hits give high values.
Chain of Induced myeloid leukemia cell differentiation protein Mcl-1 (Homo sapiens) (Q07820 whole entry, looked up): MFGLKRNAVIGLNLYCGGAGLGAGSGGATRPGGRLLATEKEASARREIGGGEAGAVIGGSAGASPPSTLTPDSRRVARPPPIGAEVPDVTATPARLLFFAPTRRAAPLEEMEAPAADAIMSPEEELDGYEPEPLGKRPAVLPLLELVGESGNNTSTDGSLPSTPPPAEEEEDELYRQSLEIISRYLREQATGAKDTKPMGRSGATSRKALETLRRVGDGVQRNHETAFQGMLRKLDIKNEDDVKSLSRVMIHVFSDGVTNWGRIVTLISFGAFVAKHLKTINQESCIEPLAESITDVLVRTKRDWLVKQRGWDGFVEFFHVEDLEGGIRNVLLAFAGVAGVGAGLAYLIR
For experiment [3], the target named is Protein phosphatase methylesterase 1 (Homo sapiens) (UniProt Q9Y570). In words: human PME-1 methylesterase inhibition confirmation – biochemical, fluorescence polarization, FP-Rh probe, triplicate (AID 2171).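 Note: 0% = enzyme with DMSO and 100% = wells lacking PME-1.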 The following applies: recombinant PME-1, FP-Rh probe fluorescence polarization; at 5.9 µM; hits give high values.
Chain of Protein phosphatase methylesterase 1 (Homo sapiens) (Q9Y570 whole entry, looked up): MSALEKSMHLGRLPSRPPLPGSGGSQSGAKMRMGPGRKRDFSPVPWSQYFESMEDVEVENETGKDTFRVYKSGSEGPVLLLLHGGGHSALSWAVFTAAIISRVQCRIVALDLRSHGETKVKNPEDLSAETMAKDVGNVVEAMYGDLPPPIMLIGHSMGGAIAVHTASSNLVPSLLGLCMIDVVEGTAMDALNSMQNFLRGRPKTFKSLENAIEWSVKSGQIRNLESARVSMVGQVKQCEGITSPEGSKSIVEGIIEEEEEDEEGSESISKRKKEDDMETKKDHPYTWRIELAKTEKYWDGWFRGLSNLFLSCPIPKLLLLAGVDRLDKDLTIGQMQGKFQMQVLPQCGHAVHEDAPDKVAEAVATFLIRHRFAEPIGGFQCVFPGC
The target of experiment [4] is Nuclear receptor subfamily 5 group A member 2 (Homo sapiens) (UniProt O00482). Description: NR5A2 activity suppression in reporter cells – cell-based, luminescence, confirmation (AID 651613; in the data active = inhibition above about 42%;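 note: HEK293T cells co-transfected with LRH-1 and StAR promoter luciferase reporter; 0% = vehicle wells and 100% = parental cells lacking receptor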). The following applies: cell-based LRH-1 luciferase reporter, inverse agonism; at 3.6 µM; hits give high values. Background: In a reporter assay the amount or activity of a reporter protein is the signal.
Chain of Nuclear receptor subfamily 5 group A member 2 (Homo sapiens) (O00482 whole entry, looked up): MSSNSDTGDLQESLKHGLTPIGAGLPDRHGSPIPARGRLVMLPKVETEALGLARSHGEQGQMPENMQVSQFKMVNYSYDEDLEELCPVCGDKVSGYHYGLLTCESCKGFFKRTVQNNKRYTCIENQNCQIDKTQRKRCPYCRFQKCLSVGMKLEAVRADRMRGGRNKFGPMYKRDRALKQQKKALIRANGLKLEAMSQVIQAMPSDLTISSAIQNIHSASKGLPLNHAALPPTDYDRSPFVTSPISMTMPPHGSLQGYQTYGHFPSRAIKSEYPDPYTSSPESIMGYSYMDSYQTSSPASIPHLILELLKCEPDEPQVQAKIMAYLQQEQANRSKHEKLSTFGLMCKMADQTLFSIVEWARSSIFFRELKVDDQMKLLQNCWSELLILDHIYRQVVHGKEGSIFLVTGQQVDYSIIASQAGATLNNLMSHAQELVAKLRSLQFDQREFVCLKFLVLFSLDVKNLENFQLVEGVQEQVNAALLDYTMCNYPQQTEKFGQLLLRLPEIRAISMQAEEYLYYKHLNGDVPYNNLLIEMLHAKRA

Experiment [5] concerns the target Steroidogenic factor 1 (Homo sapiens) (UniProt Q13285). In words: inverse agonism at SF1 nuclear receptor – cell-based, luminescence, high throughput, counter-screen for LRH-1 inverse agonist project (AID 651614; in the data active = inhibition above about 44%;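 note: cells cotransfected with StAR promoter reporter and SF1 expression vector; 0% = vehicle on cells with receptor and 100% = vehicle on cells lacking receptor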). Particulars: cell-based SF1 luciferase reporter, at 3.6 µM, hits give high values. (In general: The purpose of a counterscreen is to sort out artefacts and off-target activity.)

Experiment [6] deals with Protein-arginine deiminase type-4 (Homo sapiens) (UniProt Q9UM07). Description: protein arginine deiminase 4 blockade, retest – biochemical, fluorescence polarization, confirmation (AID 488796;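 active = mean inhibition across replicates above the hit cutoff set by the earlier primary screen, cut at about 15% in these data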;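 note: inhibitors block active-site labeling by the probe so polarization falls; 0% = PAD4 with probe and DMSO and 100% = probe without PAD4 enzyme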). Particulars: recombinant PAD4, RCA probe fluorescence polarization; at 6.36 µM; hits give high values.
Chain of Protein-arginine deiminase type-4 (Homo sapiens) (Q9UM07 whole entry, looked up): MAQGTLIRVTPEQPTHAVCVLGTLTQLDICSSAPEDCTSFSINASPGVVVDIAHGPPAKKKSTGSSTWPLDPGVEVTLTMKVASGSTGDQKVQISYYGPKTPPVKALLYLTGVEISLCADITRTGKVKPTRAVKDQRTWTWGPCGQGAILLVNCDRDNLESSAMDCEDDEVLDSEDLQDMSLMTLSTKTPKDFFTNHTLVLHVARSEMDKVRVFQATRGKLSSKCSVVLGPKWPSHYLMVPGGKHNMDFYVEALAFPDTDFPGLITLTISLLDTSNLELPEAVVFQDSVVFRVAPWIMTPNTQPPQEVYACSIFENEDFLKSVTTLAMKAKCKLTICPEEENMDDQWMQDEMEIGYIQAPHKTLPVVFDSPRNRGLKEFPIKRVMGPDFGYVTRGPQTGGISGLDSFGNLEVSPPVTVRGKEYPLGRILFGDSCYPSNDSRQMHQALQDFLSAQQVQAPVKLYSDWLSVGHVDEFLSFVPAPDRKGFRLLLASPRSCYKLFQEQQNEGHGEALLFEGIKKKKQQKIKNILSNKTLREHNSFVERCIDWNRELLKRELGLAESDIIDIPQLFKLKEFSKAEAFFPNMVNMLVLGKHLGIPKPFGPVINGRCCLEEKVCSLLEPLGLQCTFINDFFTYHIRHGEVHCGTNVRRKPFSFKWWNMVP
Experiment [7] in a line: BSA probe fluorescence interference – biochemical, TAMRA-labeled BSA, counter-screen for TCR-CD3 interaction inhibitor project (AID 652035; in the data active = inhibition above about 23%;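 note: 0% = buffer low control and 100% = reference high control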). Particulars: TAMRA-labeled BSA probe fluorescence counterscreen; at 9.4 µM; hits give high values.
Experiment [8] concerns T-cell receptor (TCR)-CD3 interaction, human. In words: blockers of TCR binding to CD3 – biochemical, fluorescence, TAMRA-labeled TCR probe, confirmation (AID 652036; in the data active = inhibition above about 19%). Particulars: TAMRA-labeled TCR probe fluorescence binding assay; at 9.4 µM; hits give high values.
The target of experiment [9] is Nuclear receptor coactivator 3 (Homo sapiens) (UniProt Q9Y6Q9). Description: NCOA3 GAL4-fusion reporter inhibition – cell-based, luminescence, quadruplicate, confirmation (AID 588792;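 active = mean inhibition over 43.08%, the solvent-only control mean plus 3 SD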;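 note: 0% = DMSO treated cells and 100% = gossypol at 36 µM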). Particulars: HEK293 GAL4-SRC3 luciferase reporter, at 3.6 µM, hits give high values.
Experiment [10] concerns transactivating tegument protein VP16 (Human herpesvirus 1), Gal4-VP16 luciferase reporter. Description: repression of VP16-driven luciferase reporter – cell-based, luminescence, high throughput, counter-screen for SRC3 inhibitor project (AID 588794; in the data active = inhibition above about 30%). Particulars: mammalian cells, at 3.6 µM, hits give high values.
Experiment [11] deals with Nuclear receptor coactivator 1 (Homo sapiens) (UniProt Q15788). Description: NCOA1 GAL4-fusion reporter inhibition – cell-based, luminescence, quadruplicate, confirmation (AID 588820;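 active = mean inhibition above 46.68%, the untreated control wells mean plus 3 SD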;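 note: 0% = DMSO wells and 100% = gossypol 36 µM treated wells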). Particulars: HEK293 GAL4-SRC1 luciferase reporter, at 3.6 µM, hits give high values.
Experiment [12] in a line: repression of VP16-driven luciferase reporter – cell-based, luminescence, high throughput, counter-screen for SRC1 inhibitor project (AID 588824; in the data active = inhibition above about 25%). Particulars: cell-based VP16 transactivation luciferase luminescence; at 3.6 µM; hits give high values.
Experiment [13] can be described thus: StAR promoter reporter inhibitors, counter-screen for LRH-1 inverse agonist project, cell-based, luminescence, high throughput (AID 651611; in the data active = inhibition above about 28%). Particulars: StAR promoter luciferase reporter counterscreen, at 3.6 µM, hits give high values.
Experiment [14] in a line: compounds suppressing VP16-driven luciferase signal – cell-based, luminescence, high throughput, counter-screen for LRH-1 inverse agonist project (AID 651615; in the data active = inhibition above about 33%). Particulars: Gal4-VP16 luciferase reporter cells, at 3.6 µM, hits give high values.
Experiment [15] has as its target Toll-like receptor 9 (Homo sapiens) (UniProt Q9NR96). In words: disruptors of TLR9 binding to MyD88 – cell-based, CHO, BLA complementation, fluorescence, triplicate, confirmation (AID 540250;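 active = mean inhibition across three repeats above about 21% taken from the earlier screen, limit read from the data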;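 note: blue over green emission ratio reports constitutive TLR9 MyD88 association via BLA complementation; 0% = DMSO vehicle wells and 100% = clavulanate BLA inhibitor wells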). Particulars: CCF4 FRET ratio, at 4.98 µM, hits give high values.
Experiment [16] in a line: BLA reporter readout interference – cell-based, fluorescence, artefact control for TLR9-MyD88 binding inhibitor project (AID 540251;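 active = mean inhibition above a 50% cutoff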;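 note: counterscreen of TLR9-MyD88 hits on CMV-driven BLA in CHO-K1 cells; 0% = DMSO alone and 100% = clavulanate blocking BLA; higher means less blue over green ratio so more BLA blockade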). Particulars: CHO-BLA cells, CCF4 FRET ratio, at 4.98 µM, hits give high values.
The nature of experiment [17]: CHO cell viability loss – luminescence, single concentration, cytotoxicity control for TLR9-MyD88 binding inhibitor project (AID 588336; in the data active = inhibition above about 11%). The following applies: TLR9-MyD88 CHO cells cytotoxicity, at 4.98 µM, hits give high values.
The target of experiment [18] is Receptor-interacting serine/threonine-protein kinase 2 (Homo sapiens) (UniProt O43353). In words: inhibitors of RIPK2 association with NOD2 – fluorescence, CHO cells, BLA complementation, triplicate, confirmation (AID 624370;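 active = mean inhibition across replicates above a set limit taken from the earlier primary screen, cut at about 21% in these data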;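 note: 0% = DMSO-only wells and the high end = clavulanate BLA-blocked wells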). The following applies: CCF4 FRET, at 4.98 µM, hits give high values.
A short description of experiment [19]: BLA reporter readout interference – cell-based, CHO-K1 CMV-bla, CCF4 FRET, fluorescence, artefact control for NOD2-RIPK2 interaction inhibitor project, confirmation (AID 624371;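 active = mean inhibition above the low-control mean inhibition plus three low-control SD, cut at about 11% in these data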;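 note: 0% = DMSO only wells and 100% = clavulanate high control wells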). The following applies: CCF4 FRET ratio, counterscreen, at 4.98 µM, hits give high values.
Experiment [20] is described as follows: reduced OD of T4-infected AddAB+ E. coli – absorbance, E. coli V3065, T4 phage, triplicate, AddAB inhibitor project, confirmation (AID 488942;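 active = mean inhibition above a set limit taken from the earlier primary screen, cut at about 13% in these data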;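 note: higher means less bacterial growth since AddAB block lets phage replicate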). Particulars: E. coli V3065 expressing H. pylori AddAB, at 11.9 µM, hits give high values, T4 phage with gene 2 nonsense mutations.
Experiment [21] in a line: reduced OD of phage-infected RecBCD+ V66 E. coli – absorbance, mutant T4 phage, counter-screen for AddAB inhibitor project (AID 488955;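 active = mean inhibition above the mean of solvent-only control wells plus 3 SD, cut at about 4% in these data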;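 note: optical density read after an 18 h incubation at 37 °C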). The following applies: OD growth, at 11.9 µM, hits give high values.
Experiment [22] can be described thus: bacterial growth inhibitors – absorbance, counter-screen for AddAB inhibitor project, confirmation (AID 488956; in the data active = inhibition above about 25%). The following applies: bacterial viability, absorbance (AddAB counterscreen); at 11.9 µM; hits give high values.
The target in experiment [23] is Serine protease HTRA1 (Homo sapiens) (UniProt Q92743). In words: confirming inhibition of human HTRA1 – biochemical, fluorescence polarization, confirmation (AID 540248;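 active = mean inhibition over three repeats above a set limit taken from the earlier primary screen, cut at about 37% in these data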;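 note: 0% = HTRA1 with DMSO and 100% = wells lacking HTRA1; inhibitors block probe binding so polarization drops and inhibition rises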). The following applies: recombinant HTRA1, FP-rhodamine activity-based probe, at 5.96 µM, hits give high values.
Experiment [24] addresses (Lyso)-N-acylphosphatidylethanolamine lipase (Mus musculus) (UniProt Q8VD66). In words: mouse ABHD4 hydrolase blockers, triplicate – biochemical, fluorescence polarization, confirmation (AID 720658;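 active = mean inhibition across replicates above the hit cutoff set in the primary screen, cut at about 30% in these data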;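 note: 0% = wild-type ABHD4 with DMSO and 100% = catalytically dead S159A mutant with DMSO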). Particulars: purified mABHD4, FP-Rh probe fluorescence polarization; at 8.92 µM; hits give high values.
In experiment [25] the target is Oxysterols receptor LXR-beta (Homo sapiens) (UniProt P55055). Description: nonspecific reporter activation via LXR – cell-based, luminescence, HEK293, H. contortus campaign, counter-screen for hcDAF-12 agonist project, confirmation (AID 743027;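 active = mean percent activation of the reporter above a cutoff set as the average over tested compounds plus their standard deviation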). Particulars: HEK293 Gal4-LXR tk-luc reporter, 24 h, at 6.8 µM, hits give high values, normalized: DMSO 0%, positive control 100%.
Chain of Oxysterols receptor LXR-beta (Homo sapiens) (P55055 whole entry, looked up, the tested form may be a part): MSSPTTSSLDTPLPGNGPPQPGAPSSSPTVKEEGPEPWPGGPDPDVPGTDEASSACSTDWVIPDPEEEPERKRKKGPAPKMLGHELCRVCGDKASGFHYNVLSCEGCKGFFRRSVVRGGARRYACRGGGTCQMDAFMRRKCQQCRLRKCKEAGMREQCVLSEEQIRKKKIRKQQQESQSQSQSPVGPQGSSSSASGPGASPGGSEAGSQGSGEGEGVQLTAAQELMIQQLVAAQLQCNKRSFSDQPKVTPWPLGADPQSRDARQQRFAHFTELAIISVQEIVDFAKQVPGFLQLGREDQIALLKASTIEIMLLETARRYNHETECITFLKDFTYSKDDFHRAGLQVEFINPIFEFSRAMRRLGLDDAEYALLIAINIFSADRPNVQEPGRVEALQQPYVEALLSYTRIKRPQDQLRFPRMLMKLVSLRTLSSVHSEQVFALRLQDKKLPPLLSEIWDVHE

For experiment [26], the system named is Nuclear hormone receptor DAF-12 (Haemonchus contortus). Description: hcDAF-12 luciferase reporter activation, retest – cell-based, luminescence, HEK293, lit1-tk-luc, triplicate, confirmation (AID 743032;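 active = mean activation across triplicate tests above the threshold derived from the earlier primary screen, cut at about 5.5% in these data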;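 note: 0% = DMSO only wells and 100% = 3 µM Δ7-dafachronic acid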). The following applies: HEK293 hcDAF-12 lit1-tk-luc reporter, at 6.8 µM, hits give high values, % of Δ7-dafachronic acid response.

A number with no mark means an inactive call. The list shows a part of the results. The source made the active and inactive calls.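 Rule for the calls, unless noted: active = inhibition above the hit cutoff set in the earlier primary screen (cut at about 27% in these data); inactive = the rest.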

Chain of Steroidogenic factor 1 (Homo sapiens) (Q13285 whole entry, looked up): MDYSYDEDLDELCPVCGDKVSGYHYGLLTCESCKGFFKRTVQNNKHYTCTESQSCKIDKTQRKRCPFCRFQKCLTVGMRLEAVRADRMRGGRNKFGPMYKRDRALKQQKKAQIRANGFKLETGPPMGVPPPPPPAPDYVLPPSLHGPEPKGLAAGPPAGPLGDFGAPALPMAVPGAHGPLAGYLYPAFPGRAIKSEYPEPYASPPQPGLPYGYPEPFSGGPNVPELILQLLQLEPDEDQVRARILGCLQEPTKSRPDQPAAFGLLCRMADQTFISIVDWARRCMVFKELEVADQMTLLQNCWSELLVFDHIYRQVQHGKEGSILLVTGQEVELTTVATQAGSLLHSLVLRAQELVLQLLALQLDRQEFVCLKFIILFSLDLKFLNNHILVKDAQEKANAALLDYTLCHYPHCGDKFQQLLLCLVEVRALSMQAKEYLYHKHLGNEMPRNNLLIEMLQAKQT
Chain of (Lyso)-N-acylphosphatidylethanolamine lipase (Mus musculus) (Q8VD66 whole entry, looked up): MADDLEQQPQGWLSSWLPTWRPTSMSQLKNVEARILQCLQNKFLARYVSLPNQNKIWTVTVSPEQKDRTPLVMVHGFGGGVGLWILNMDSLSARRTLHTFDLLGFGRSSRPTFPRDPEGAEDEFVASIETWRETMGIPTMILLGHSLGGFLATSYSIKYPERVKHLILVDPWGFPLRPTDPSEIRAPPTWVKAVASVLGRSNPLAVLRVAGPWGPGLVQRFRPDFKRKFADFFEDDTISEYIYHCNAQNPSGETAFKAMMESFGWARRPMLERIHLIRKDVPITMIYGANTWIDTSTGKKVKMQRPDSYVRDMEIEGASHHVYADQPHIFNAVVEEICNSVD
Chain of Toll-like receptor 9 (Homo sapiens) (Q9NR96 whole entry, looked up): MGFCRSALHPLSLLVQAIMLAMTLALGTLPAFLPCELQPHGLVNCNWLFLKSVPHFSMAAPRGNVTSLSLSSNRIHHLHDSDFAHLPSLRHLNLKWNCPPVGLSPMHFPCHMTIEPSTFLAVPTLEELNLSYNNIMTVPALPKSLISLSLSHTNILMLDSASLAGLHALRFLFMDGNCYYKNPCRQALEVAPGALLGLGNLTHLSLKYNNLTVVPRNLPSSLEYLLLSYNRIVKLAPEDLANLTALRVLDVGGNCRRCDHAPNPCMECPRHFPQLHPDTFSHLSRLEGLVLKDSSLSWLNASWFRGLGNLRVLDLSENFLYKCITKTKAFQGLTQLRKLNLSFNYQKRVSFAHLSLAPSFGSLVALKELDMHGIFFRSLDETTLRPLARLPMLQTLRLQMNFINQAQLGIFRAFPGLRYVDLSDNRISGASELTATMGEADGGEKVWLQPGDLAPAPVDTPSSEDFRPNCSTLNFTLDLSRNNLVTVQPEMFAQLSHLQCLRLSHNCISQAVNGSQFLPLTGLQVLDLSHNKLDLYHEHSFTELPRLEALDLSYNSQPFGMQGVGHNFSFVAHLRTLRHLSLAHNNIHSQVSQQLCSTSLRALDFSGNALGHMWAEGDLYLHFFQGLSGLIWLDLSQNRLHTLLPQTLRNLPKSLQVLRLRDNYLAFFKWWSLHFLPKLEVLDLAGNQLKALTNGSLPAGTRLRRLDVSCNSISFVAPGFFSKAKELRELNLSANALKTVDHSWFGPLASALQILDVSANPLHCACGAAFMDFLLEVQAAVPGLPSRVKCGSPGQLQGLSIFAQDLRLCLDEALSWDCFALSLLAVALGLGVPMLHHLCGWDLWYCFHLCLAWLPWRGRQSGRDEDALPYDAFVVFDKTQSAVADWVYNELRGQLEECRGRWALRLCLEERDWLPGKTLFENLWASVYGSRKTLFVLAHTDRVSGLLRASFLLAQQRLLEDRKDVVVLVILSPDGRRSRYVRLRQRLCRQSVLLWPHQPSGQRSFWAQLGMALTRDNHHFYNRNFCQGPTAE

Broadly, the inhibition is the drop in the measured response relative to a control, in per cent. As for `COc1ccc2[nH]c(C)c(CCN(Cc3cccs3)C(=S)Nc3ccccc3OC)c2c1`, the inhibition in [1] was 14.6%; in [2], 12.4%.
The matching figures for `COCCN(CCOC)c1nc(N)c2c(N)nc3c(c2c1C#N)CC(=O)N3Cc1ccc(Cl)cc1`: 9.48% and 4.93%.
Take `O=C1CN(C(=O)c2ccccc2F)C(c2ccccc2)c2cc(F)ccc2N1` (centres undefined): the inhibition in experiment [3] is 16.4%.
On to `Nc1c(C(=O)Nc2ccccc2F)sc2nc(-c3ccco3)ccc12`, for which the inhibition in experiment [3] was 19.9%.
With `CC[C@]1(O)C[C@@H]2CN(CCc3c([nH]c4ccccc34)[C@@](C(=O)OC)(c3cc4c(cc3OC)N(C)[C@H]3[C@@](O)(C(=O)OC)[C@H](OC(C)=O)[C@]5(CC)C=CCN6CC[C@]43[C@@H]65)C2)C1`, the inhibition in [1] is 27.1%; in experiment [2], 35.2%; in [4], 42.5% (active); in experiment [5], 61.2% (active).
In the case of `Cc1nn(Cc2ccccc2)c(C)c1CNC(=O)c1ccc(F)c(S(=O)(=O)N2CCOCC2)c1`, the inhibition was 9.04% in experiment [1], 4.37% in [2] and 3.62% in experiment [6].
Consider `Cc1cc2nc3c(=O)n(CCc4ccccc4)c(=O)[nH]c3nc2cc1N`, for which the inhibition in experiment [3] is 44.2% (active).
Regarding `CCCC1OC23CCCCC2C(C#N)(C#N)C1(C#N)C(=N)O3` (centres undefined), the inhibition is 19.5% in experiment [1], 21% in experiment [2], 20% in experiment [7] and 10.8% in [8].
With `Cc1ccc2[nH]c(O)c(N=NC(=O)c3ccc(NS(=O)(=O)c4cccs4)cc3)c2c1`, the inhibition in experiment [3] was 45.9% (active).
For the molecule `Cc1cccn2c(=O)c3cc(C(=O)NCCN4CCOCC4)c(=N)n(Cc4cccnc4)c3nc12`, the inhibition is 55.8% (active) in [1]; 65.7% (active) in experiment [2]; 22.5% in experiment [9]; 20.1% in experiment [10]; 24.4% in experiment [11]; 17.3% in [12]. The inhibition was 21.2% in experiment [13], 57.8% (active) in experiment [4], 49.1% (active) in [5] and 28.6% in experiment [14].
With `COc1ncnc2c1N=C1CC(C)(C)CC(N)=C1S2`, the inhibition in experiment [1] was 144% (active); in experiment [2] it was 181% (active); in experiment [6] it was 24.1% (active).
As to `Nc1cccc2c1C(=O)N(Cc1nnc(-c3ccccc3Br)o1)C2=O`, the inhibition is 51.2% (active) in experiment [1]; 69% (active) in experiment [2]; 16.4% in experiment [15]; 19.9% in experiment [16]; 3.2% in experiment [17]; 37.4% (active) in [18]. Moreover, in experiment [19], the inhibition was 41.6% (active).
Turning to `O=c1ccc2c(-c3ccccc3S(=O)(=O)O)c3ccc(O)c(O)c3oc-2c1O`, the inhibition was 82.9% (active) in [1]; 67.6% (active) in experiment [2]; 7.55% in experiment [20]; 11% (active) in experiment [21]; 2.03% in experiment [22]; -1.72% in experiment [23]. Further, the inhibition was -101% in experiment [7], -20.4% in [8] and -24.3% in [24].
In the case of `Cc1nn(-c2ccccc2)c2sc(-c3n[nH]c(=S)o3)cc12`, the inhibition in [3] is 43.8% (active).
On to `COc1ccc(Nc2nc(-c3cccnc3)nc3ccccc23)cn1`, for which the inhibition is 90.3% (active) in [1]; 114% (active) in experiment [2]; 28.2% (active) in experiment [13]; 43.9% (active) in experiment [4]; 53.2% (active) in experiment [5]; -10.3% in [14].
Consider `Cn1c(=O)c(NCCO)c2c3c(cccc31)C(=O)c1ccccc1-2`, for which the inhibition in experiment [3] is 134% (active).
As to `Cc1cc(C)cc(NC(=S)NCCc2c[nH]c3ccccc23)c1`, the inhibition in experiment [3] was 25.5%.
On the same count and under the same terms, the value for `CCOC(=O)Cc1csc(NC(=O)c2sc3nc4cc(C)ccc4cc3c2N)n1` was 20.8%; that for `Cc1cc(N/N=C/c2c(O)ccc3ccccc23)nc(-c2ccccc2O)n1` was 23.6%.
On to `CC1(C)CC(=O)C2=C(C1)N1C(=C(C#N)C2c2ccc(Cl)cc2)N=C(N)c2ccccc21` (centres undefined), for which the inhibition in [3] was 44% (active).
For `Cc1nn(C(=O)c2ccoc2C)c(N)c1-c1ccccc1`, the figures for the inhibition in experiment [1], in experiment [2] and in experiment [6] were 1.59%, -8.2% and 1.71%, respectively. Besides, the activation in experiment [25] is 0.39%; in [26], 2.6%.
With `O=S(=O)(c1cccs1)N1CN(Cc2ccco2)c2nc3ccccc3nc21`, in experiment [3], the inhibition is 13.4%.
Regarding `COc1ccc2c(c1)CC/C(=C\Nc1ccc3c(c1)OCO3)C2=O`, the inhibition in experiment [3] was 36.9% (active).
In the case of `CCc1cccc2c(C(=O)COC(=O)c3ccc([N+](=O)[O-])s3)c[nH]c12`, the inhibition in experiment [3] is 24.6%.
Same read-out and setting: the result for `Nc1[nH]n(-c2ccccc2)c(=O)c1N=Nc1ccc2c(c1)OCCO2` reads 34.5% (active).
